TMEM16A act: activates or potentiates the mouse TMEM16A chloride channel. actives 0.3% (n = 340,000). Q8BHY3. B-score at 10 µM. HEK293 TMEM16A/YFP-H148Q/I152L, iodide quench fluorescence; stronger effect = lower value;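 active = fluorescence-ratio B-score plate-corrected deviation score at least 3 library SD below zero, with starting fluorescence score within 5 deviations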;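 note: channel opened by trigger with iodide after compound preincubation; score built on the fluorescence ratio of max minus min over baseline; more negative score means more quench and so TMEM16A activation or potentiation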
Target sequence (Q8BHY3 whole entry, looked up): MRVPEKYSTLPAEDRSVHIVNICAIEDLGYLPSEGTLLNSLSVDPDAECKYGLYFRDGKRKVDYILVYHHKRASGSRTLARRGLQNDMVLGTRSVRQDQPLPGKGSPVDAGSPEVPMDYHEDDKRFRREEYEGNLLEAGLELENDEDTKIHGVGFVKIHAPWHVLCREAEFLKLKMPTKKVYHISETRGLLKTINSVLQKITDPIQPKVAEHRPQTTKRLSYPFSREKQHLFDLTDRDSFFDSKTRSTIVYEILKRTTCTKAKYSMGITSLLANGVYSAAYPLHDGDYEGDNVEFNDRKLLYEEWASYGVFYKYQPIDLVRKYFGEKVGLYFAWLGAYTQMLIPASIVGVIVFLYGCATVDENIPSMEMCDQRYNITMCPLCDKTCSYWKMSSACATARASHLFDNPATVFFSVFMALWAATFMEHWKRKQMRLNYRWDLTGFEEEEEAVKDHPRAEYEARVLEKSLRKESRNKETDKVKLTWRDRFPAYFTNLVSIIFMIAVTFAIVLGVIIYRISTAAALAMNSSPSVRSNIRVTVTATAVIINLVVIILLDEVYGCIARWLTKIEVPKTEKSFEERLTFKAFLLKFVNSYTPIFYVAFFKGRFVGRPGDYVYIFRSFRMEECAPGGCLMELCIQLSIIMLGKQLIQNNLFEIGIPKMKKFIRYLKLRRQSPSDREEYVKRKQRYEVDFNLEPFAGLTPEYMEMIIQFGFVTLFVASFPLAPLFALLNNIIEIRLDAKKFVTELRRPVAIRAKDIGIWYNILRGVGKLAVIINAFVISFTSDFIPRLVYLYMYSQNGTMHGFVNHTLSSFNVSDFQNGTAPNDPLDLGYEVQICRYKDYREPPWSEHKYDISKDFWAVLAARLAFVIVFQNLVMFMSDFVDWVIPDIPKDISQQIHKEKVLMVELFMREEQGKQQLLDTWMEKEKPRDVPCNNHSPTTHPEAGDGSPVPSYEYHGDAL
CRFBP-R2 agonist: agonists of human CRF-binding protein/CRF-R2 receptor complex; HEK293 CRF-R2/CRF-BP, calcium dye fluorescence (FLIPR); percent of saturating CRF peptide response; activation, % at 13.2 µM; actives 0.46% (n = 350,000);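 active = activation of at least 50%, plus an integration ratio under a set limit after plate pattern correction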;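 note: plate controls were neutral control wells without compound for no effect and CRF at EC100 for full effect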
GRIN3A LBD mod: NR3A (human) ligand-binding domain modulation. NR3A LBD differential scanning fluorimetry, Tm shift; 0% = protein alone, 100% = glycine-bound protein. Tm shift relative to glycine control, % at 25 µM. actives 2.5% (n = 340,000);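 active = melting temperature shift of at least 10% of the positive control shift, at one fixed dose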
ANO1 block: blocks the mouse calcium-activated chloride channel TMEM16A | AID 588511 | Q8BHY3 | normalized B-score (activity score, 25-100; higher = stronger inhibition) at 10 µM | HEK293 TMEM16A/YFP iodide influx fluorescence, ionomycin | actives 1.2% (n = 310,000);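 active = ratio plate-corrected score three or more library SD toward inhibition, starting fluorescence score within five deviations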;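 note: score derived from kinetic fluorescence span divided by baseline fluorescence per well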
MPTP inh: permeability transition pore inhibition. isolated mouse mitochondria, Ca2+ swelling absorbance, 30 min. inhibition, % at 10 µM. actives 1.4% (n = 360,000);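 active = inhibition of 50% or more, scaled per plate between neutral and stimulator controls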;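 note: 0% = DMSO wells given calcium and 100% = 1 mM EGTA wells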
CRFBP-R2 block: antagonists of CRF-binding protein/CRF-R2 receptor complex; HEK293 CRF-R2/CRF-BP, CRF-induced calcium fluorescence; actives 0.59% (n = 350,000); AID 588475; inhibition, % at 11.8 µM;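 active = inhibition of the ligand-induced calcium signal above about 50% at the single tested concentration, limit read from the data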
* = called active by the depositor; i = inactive; / = no result shown. Only some compounds are listed: those with a hit (about 5.1% of all), similar ones and a draw of the others.

SMILES	TMEM16A act	CRFBP-R2 agonist	GRIN3A LBD mod	ANO1 block	MPTP inh	CRFBP-R2 block
CCOC(=O)N1CCN(S(=O)(=O)c2ccc3c(c2)CCN3C(=O)C2CC2)CC1	-18*	-2	-3	i	2	-8
COc1ncc(C2=CC(=O)CC(C)(C)C2)cn1	i	3	2	/	0	0
COCCn1c(SCC(=O)N2CCc3ccccc3C2)nc2cc(Cl)ccc2c1=O	i	-1	-9	i	-2	26
O=[N+]([O-])c1ccccc1S(=O)(=O)NCCC1=CCCCC1	i	4	2	25*	4	11
O=S1(=O)c2c(F)cccc2OC(COCc2ccccc2)CN1C1CCCC1 (stereo not drawn)	/	-3	2	/	-3	20
Cn1nc([N+](=O)[O-])c(C(C#N)c2ccccn2)c(Cl)c1=O (stereo not drawn)	i	-2	0	i	2	3
CC(C#N)(Nc1ccc(Cl)cc1)c1cccnc1 (stereo not drawn)	i	-1	16*	i	-12	-9
CCOC(=O)C1=C(COC(=O)c2ccc3ccccc3c2O)NC(=O)NC1C (stereo not drawn)	i	53*	-8	/	1	-27
O=C(N/N=C/c1c[nH]c2ccccc12)c1cc(-c2ccc3ccccc3c2)n[nH]1	i	0	41*	i	1	-40
CC1(C(=O)NS(=O)(=O)c2ccccc2)CCN1C(=O)COc1ccc(Cl)cc1 (stereo not drawn)	/	/	/	/	0	/
CC(C)C(NS(=O)(=O)c1cccc(C(F)(F)F)c1)C(=O)NCc1cccs1 (stereo not drawn)	i	0	0	/	2	13
CC(=O)Nc1ccc(NC(=O)/C=C/c2ccc3c(c2)OCO3)cc1	i	-2	2	i	0	-6
Nc1ccccc1SCC(=O)Nc1nc(-c2ccccc2)cs1	i	-1	11*	i	0	6
CCN(CC(=O)NCc1ccc(F)cc1)C(=O)COc1ccc2ccccc2c1	i	-1	10*	i	3	-27
Cc1ccc(NC2Sc3ccccc3NC2=O)cc1 (stereo not drawn)	i	-2	13*	i	-5	-15
CN1CCN(c2oc(-c3ccccc3F)nc2S(=O)(=O)c2ccc(Cl)cc2)CC1	i	1	10*	i	0	-31
COc1cccc(Nc2ncnc3c2cnn3-c2cccc(C)c2)c1	i	0	13*	i	10	-31
COCCNC(=O)C1(C)CCN(C(=O)c2sccc2C)C1 (stereo not drawn)	/	/	/	/	0	/
Oc1ccc(C[C@H]2CNC(=S)N2CC2CCCN2C[C@H](Cc2ccccc2)N2C[C@H](Cc3ccc(O)cc3)N(CCc3ccccc3)C2=S)cc1 (stereo partly drawn)	/	0	31*	/	1	-5
CC(=O)N1CC(C)Sc2ccc(S(=O)(=O)NCCc3cccc(C)c3)cc21 (stereo not drawn)	i	-1	-2	i	1	-11
O=C(Nc1cc(Br)ccc1O)C1CC(c2c(F)cccc2Cl)=NO1 (stereo not drawn)	i	-1	2	i	3	-6
Cc1cnc(NC(=O)Cc2ccc(S(=O)(=O)N3CCOCC3)s2)s1	i	0	-6	/	-1	-26
Cc1ccc(S(=O)(=O)N2CCCCC2)cc1NC(=O)COC(=O)C1CC2C=CC1C2 (stereo not drawn)	i	0	10*	i	2	18
O=[N+]([O-])c1ccc(N/N=C/c2c[nH]c3ccccc23)c(S(=O)(=O)Nc2ccc(Cl)cc2)c1	i	94*	513*	i	23	-190
O=S(=O)(c1cccc(Cl)c1)N1CCC(c2nc3ccccc3[nH]2)CC1	i	-4	27*	i	1	-26
SMILES	TMEM16A act	CRFBP-R2 agonist	GRIN3A LBD mod	ANO1 block	MPTP inh	CRFBP-R2 block
CC(C)Cn1c(N)c(C(=O)COC(=O)C2Cc3ccccc3CN2S(C)(=O)=O)c(=O)n(C)c1=O (stereo not drawn)	i	-1	-2	/	0	4
Cc1cc(SCC(=O)Nc2ccc(O)cc2)n2nc(C)c(-c3ccccc3)c2n1	i	-1	7	i	4	-9
O=C(N/N=C/c1ccc(O)cc1)c1csc2ccccc12	i	3	23*	i	0	20
CC(=O)Nc1ccc(N2C(=O)c3ccc(C(=O)Nc4nnc(SCc5ccc(F)cc5)s4)cc3C2=O)cc1	i	0	10*	i	4	16
C/C(=N\NC1=NCCN1)c1ccccc1	i	-1	-1	i	2	-13
CN(C)Cc1cc(C(C)(C)C)cc(C(C)(C)C)c1O	i	0	1	i	4	-22
COCc1ccc(C(=O)Nc2cccc(S(=O)(=O)N(C)c3ccccc3)c2)cc1	i	0	3	/	0	-5
O=C(NC1=NCCS1)C1CCN(S(=O)(=O)c2ccc(Cl)cc2)CC1	i	-3	-4	/	0	0
CC(C)(C)c1ccc(NC(=S)NCc2cccnc2)cc1	i	-2	-2	i	10	3
CC1(C(=O)NS(=O)(=O)c2cccc(OC(F)F)c2)CCN1C(=O)c1ccccc1CCc1ccccc1 (stereo not drawn)	/	/	/	/	2	/
CC1CCCCC12NC(=O)N(CC(=O)Nc1cccnc1)C2=O (stereo not drawn)	/	-2	/	/	-2	0
C#CCNC(=O)C[C@@H]1C[C@@]2(C(=O)OC)CCCCC=C2N(CCCCCCCC)C1=O	/	/	/	/	-1	/
Clc1cccc(N/N=C/c2ccncc2)c1	i	0	20*	i	5	-5
N/C(=N\OC(=O)c1cccc(Br)c1)c1ccccc1	i	0	10*	i	0	-19
O=C(COC(=O)CCC(=O)c1cccs1)Nc1ccc(S(=O)(=O)N2CCOCC2)cc1	i	0	15*	i	-3	7
S=c1[nH]c2ccc3ccccc3c2[nH]1	i	0	-1	i	0	-16
O=C(c1ccccc1)c1nc2ccccc2[nH]c1=O	i	-1	-3	i	-1	67*
CCOC(=O)c1c(NC(=O)CSc2nnc(-c3ccco3)o2)sc(C)c1C	i	1	0	i	6	22
COc1cccc(CNc2nc(-c3cccnc3)nc3ccccc23)c1	i	-2	-13	i	-1	96*
Cc1ccc(CN2C(=O)N/C(=C\c3ccc(N4CCOCC4)cc3)C2=O)cc1	i	4	17*	i	-7	-5
Cc1ccc(-c2noc(CCC(=O)NCCN3CCN(Cc4ccccc4)CC3)n2)cc1	i	-1	0	i	3	1
COc1ccccc1N/C=C/c1onc(C)c1[N+](=O)[O-]	i	89*	0	i	6	-68

High-throughput results (PubChem BioAssay)
